# Values joined by “and” are separate entries in the source; they are usually repeats but may differ in a detail not shown here. Identical values can stand only once. In all, about 2,000 compounds went through this assay and about 100 (5%) were called active. Cut-off read from the data, not from the text of the source: active = z-score above about 2; inactive = the rest. The sample as a whole holds a higher share of actives than the screen did. Where a structure was tested more than once in an assay, its records may differ in their call.
# Assay: supercomplex reporter luminescence per Hoechst cell count – Hoechst nuclei count (AID 1645838);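 note: control cybrid cells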;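 for z-score: higher means more mitochondrial supercomplex formation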
# Conditions: Cells, luminescence/Hoechst cell count ratio; for z-score: stronger effect = higher value; for cell count: measured here: cell number, Hoechst nuclei count
# [1] = library stock concentration (final well concentration not given) 46 uM
# [2] = library stock concentration (final well concentration not given) 278 uM
# [3] = library stock concentration (final well concentration not given) 1.67 mM
# [4] = library stock concentration (final well concentration not given) 10 mM
# [5] = library stock concentration (final well concentration not given) 80 uM
# [6] = library stock concentration (final well concentration not given) 400 uM
# [7] = library stock concentration (final well concentration not given) 2 mM
compound,measurement,setting,value
CCCCCCCCCCCCCCCCC/C=C\C(=O)O,z-score,,0.0429 (inactive)
same,cell count,,4620
CCCCCCCC/C=C\CCCCCCCC(=O)NCC,z-score,,0.358 (inactive)
same,cell count,,5660
CCCCCCCC(=O)OC[C@H](CO)OC(=O)CCCCCCC,z-score,,-0.0675 (inactive)
same,cell count,,5320
CCCCCc1ccc(C=CC(=O)Nc2ccccc2C(=O)O)cc1,z-score,[1],0.0102 (inactive)
same,z-score,[2],-0.157 (inactive)
same,z-score,[3],-0.383 (inactive)
same,z-score,[4],-0.45 (inactive)
same,cell count,[1],6840
same,cell count,[2],6660
same,cell count,[3],6860
same,cell count,[4],6620
CC(C)[C@H](C(=O)Nc1ccc(C(=O)NO)cc1)c1ccccc1,outcome,,inactive; censored for cell count
CCCCN(Cc1ccc(C(=O)NO)cc1)C(=O)Nc1ccccc1,z-score,[5],-0.413 (inactive)
same,z-score,[6],-0.344 (inactive)
same,z-score,[7],0.545 (inactive)
same,z-score,[4],1.99 (active)
same,cell count,[5],5840
same,cell count,[6],5790
same,cell count,[7],4990
same,cell count,[4],3280
CC(C)(C)CCN1C[C@@H]2C(CNC(=O)c3cc(Cl)cc(Cl)c3)[C@@H]2C1 (stereo partly drawn),z-score,[5],0.249 (inactive)
same,z-score,[6],-0.0169 (inactive)
same,z-score,[7],-0.303 (inactive)
same,z-score,[4],-0.298 (inactive)
same,cell count,[5],4670
same,cell count,[6],5180
same,cell count,[7],5270
same,cell count,[4],4390
CCCCC[C@H](O)/C=C/[C@@H]1[C@H]2CC(CCCCC(=O)O)O[C@H]2C[C@H]1O (stereo partly drawn),z-score,,-0.784 (inactive)
same,cell count,,6080
O=C(NC(=O)c1c(F)cccc1Cl)NC1c2ccccc2-c2ccccc21,z-score,[1],-0.18 (inactive)
same,z-score,[2],-0.113 (inactive)
same,z-score,[3],-0.216 (inactive)
same,z-score,[4],-0.278 (inactive)
same,cell count,[1],6490
same,cell count,[2],6240
same,cell count,[3],6190
same,cell count,[4],5520
CC(C=CC1=C(C)CCCC1(C)C)=CC=CC(C)=CC(=O)O,z-score,[1],-0.113 (inactive)
same,z-score,[2],-0.063 (inactive)
same,z-score,[3],-0.22 (inactive)
same,z-score,[4],0.0473 (inactive)
same,cell count,[1],5180
same,cell count,[2],5150
same,cell count,[3],5430
same,cell count,[4],4870
O=C1NC(=O)/C(=C/c2ccc3c(c2)OC(F)(F)O3)S1,z-score,,0.349 (inactive)
same,cell count,,4670
O=C1NC(=O)/C(=C/c2ccc3nccnc3c2)S1,z-score,,0.662 (inactive)
same,cell count,,4050
O=C1NC(=O)C(=Cc2ccc3nccnc3c2)S1,z-score,[5],-0.0169 (inactive) and -0.181 (inactive)
same,z-score,[6],0.573 (inactive) and -0.161 (inactive)
same,z-score,[7],1.47 (inactive) and -0.299 (inactive)
same,z-score,[4],2.46 (active) and -0.465 (inactive)
same,cell count,[5],4280 and 5470
same,cell count,[6],4140 and 5420
same,cell count,[7],3800 and 5820
same,cell count,[4],2300 and 3900
CC(C)(CCCCCCCCCCC(C)(C)CC(=O)O)CC(=O)O,z-score,,2.9 (active)
same,cell count,,5040
CCCCCCCCCCC(=O)O,z-score,[1],-0.0477 (inactive)
same,z-score,[2],0.267 (inactive)
same,z-score,[3],-0.0647 (inactive)
same,z-score,[4],0.212 (inactive)
same,cell count,[1],6640
same,cell count,[2],6810
same,cell count,[3],6810
same,cell count,[4],6380
CCCCCCCCCCCCCCCC(=O)O,z-score,,-0.762 (inactive)
same,cell count,,5780

# From PubChem BioAssay AID1645838 (ICCB-Longwood Screening Facility, Harvard Medical School, 2021)
